Screening results deposited in PubChem by National Center for Advancing Translational Sciences (NCATS).
S16 F2sN tox: Cell viability qHTS assay in S16 Pmp22-F2sN cells | S16 Pmp22-F2sN Schwann cells viability, CellTiter-Glo, 24 h | Potency, µM (top dose mostly 57.5 µM), inactives show top-dose activity change, negative = cytotoxicity, actives largely listed as cytotoxic | actives 0.48% (n = 43,000) | AID 1508642, 2021; also: potency is read from the fitted curve at half-maximal effect; % is scaled to controls: 0 for no effect and ±100 for the full control effect; nearly all actives have a fitted effect of over 65% in size
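Luminescence from CellTiter-Glo, read by CCD camera after a 15 min room-temperature incubation, served as the viability signal. Reporter Schwann cells (S16 Pmp22-F2sN) had been treated with pin-transferred compounds for 24 h at 37C.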
pS6 MEF inh: Acumen qHTS Assay for Inhibitors of the mTORC1 Signaling Pathway in MEF (Tsc2-/-, p53-/-) Cells: Sytravon; Potency, µM (titrated, usually from 38.3 µM), without a hit: top-dose activity change, negative = inhibition, actives largely listed as inhibitors; Tsc2-/- p53-/- MEF, phospho-rpS6 immunofluorescence/PI, 24 h; actives 0.78% (n = 44,000);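 also: potency is read from the fitted curve at half-maximal effect; plate controls were DMSO for no effect and rapamycin for full effect; nearly all actives have a fitted effect of over 50% in size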
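Readout is phospho-S6 Alexa 488 signal normalized to PI per well, reported as % active cells with thresholds set from rapamycin (7.5 nM) and DMSO controls. Cells: Tsc2-/-, p53-/- MEFs, 24 hrs compound at 37 C; PI cell number serves as viability.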
p53null 39C kill: qHTS Screen for Compounds that Selectively Target Cancer Cells with p53 Mutations: Cytotoxicity of p53 Null Cells at the Nonpermissive Temperature; H1299 p53-null (neo) cells, 39C, ATPlite viability, 24 h; Potency, µM (highest dose often 46.1 µM), for the others: top-dose activity, negative = cell killing, hits mostly cytotoxic; actives 0.97% (n = 55,000); AID 904, 2007;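 also: potency is read from the fitted curve at half-maximal effect; 0% = DMSO only and -100% = full killing by 100 µM tamoxifen; nearly all actives have a fitted effect of over 50% in size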
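Cells seeded at 600/well, 37C overnight. Compound added (up to 46 uM), plates shifted to 39C for 24 hr. ATPlite added, luminescence read after 20 min at room temperature.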
p53null 32C tox: qHTS Screen for Compounds that Selectively Target Cancer Cells with p53 Mutations: Cytotoxicity of p53 Null Cells at the Permissive Temperature | H1299-neo p53 null cells, ATP luminescence, 24 h, 32C | Potency, µM (series often up to 46.1 µM), for the others: at the top dose activity change, negative = cytotoxicity, usual class: cytotoxic | actives 0.62% (n = 55,000);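 also: potency is read from the fitted curve at half-maximal effect; 0% = DMSO only and -100% = full killing by 100 µM tamoxifen; nearly all actives have a fitted effect of over 55% in size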
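ATP-content luminescence in p53-null H1299-neo cells after 24 h compound exposure (up to 46 uM) at 32C permissive temperature; 0% and 100% killing set by DMSO and 100 uM tamoxifen; Hill-equation AC50.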
PMP22 txn prim: Cell-based coincidence reporter assay to measure PMP22 gene transcription in S16 Pmp22-F2sN cells - Primary screen | actives 2% (n = 43,000) | Potency, µM (series often up to 57.5 µM), for inactives: at the highest dose activity change, negative = inhibition, hits mostly inhibitors | S16 Pmp22-F2sN Schwann cells (luciferase reporters placed in the Pmp22 gene), FLuc/NLuc coincidence luminescence, 24 h; active = clear falling dose curves in both reporters; inconclusive = both reporters move, but less clearly or upward; inactive = either reporter flat; the % is the NLuc reporter signal; also: potency is read from the fitted curve at half-maximal effect; % is scaled to controls: 0 for no effect and ±100 for the full control effect
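Reporter cells (S16 Pmp22-F2sN, 500–1,000 per well) exposed to compounds for 24 h, 37C, 5% CO2; lysis with FLuc read after 10 min, then Stop&Glo and NLuc read after 10 min.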
OvCa metastasis: Primary qHTS assay for Inhibitors of ovarian cancer metastasis using an organotypic tumor microenvironment (TME) model; SKOV3ip1-GFP adhesion/invasion on 3D omental model, fluorescence; Potency, µM (titrated, usually from 45.8 µM), for the others: top-dose activity change, negative = inhibition, hits mostly inhibitors; actives 0.1% (n = 46,000);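 also: potency is read from the fitted curve at half-maximal effect; plate controls were DMSO wells for no effect and tomatine positive control wells for full effect; nearly all actives have a fitted effect of over 65% in size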
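A 3D layer of primary human omental fibroblasts, mesothelial cells, fibronectin and collagen I, grown 48 hr, received SKOV3ip1-GFP cells in serum-free medium plus compounds at 0.36-46 umol/L. After 2 hr RT and 16 hr 37 C, fixed adherent GFP cells were counted; normalized to DMSO and tomatine.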
NLuc sat counter: Biochemical NLuc saturation counterscreen for small molecule modulators of PMP22 gene expression - Nano-Glo assay; shares compounds with PMP22 txn prim; Secreted NLuc enzyme (filtered S16 cell medium), Nano-Glo luminescence; Potency, µM (titrated, usually from 57.5 µM), for inactives: top-dose activity change, negative = inhibition, hits mostly inhibitors; actives 4% (n = 690); AID 1508638, 2021; also: potency is read from the fitted curve at half-maximal effect; % is scaled to controls: 0 for no effect and ±100 for the full control effect
NLuc Km ctr: Biochemical coelenterazine-based NLuc counterscreen for small molecule modulators of PMP22 gene expression - Km assay | Potency, µM (titrated, usually from 57.5 µM), without a hit: at the top dose activity change, negative = inhibition, usual class: inhibitors | shares compounds with PMP22 txn prim | AID 1508639, 2021 | secreted NLuc enzyme, coelenterazine luminescence, Km conditions | actives 5% (n = 690); also: potency is read from the fitted curve at half-maximal effect; % is scaled to controls: 0 for no effect and ±100 for the full control effect
FLuc ctr PMP22: Biochemical FLuc counterscreen for small molecule modulators of PMP22 gene expression; shares compounds with PMP22 txn prim; purified P. pyralis FLuc, luminescence, 10 min; Potency, µM (titrated, usually from 57.5 µM), inactives show top-dose activity, negative = inhibition, hits mostly inhibitors; 690 tested, under 10 active; also: % of control where 0% means no effect
Target sequence (P08659 whole entry, looked up): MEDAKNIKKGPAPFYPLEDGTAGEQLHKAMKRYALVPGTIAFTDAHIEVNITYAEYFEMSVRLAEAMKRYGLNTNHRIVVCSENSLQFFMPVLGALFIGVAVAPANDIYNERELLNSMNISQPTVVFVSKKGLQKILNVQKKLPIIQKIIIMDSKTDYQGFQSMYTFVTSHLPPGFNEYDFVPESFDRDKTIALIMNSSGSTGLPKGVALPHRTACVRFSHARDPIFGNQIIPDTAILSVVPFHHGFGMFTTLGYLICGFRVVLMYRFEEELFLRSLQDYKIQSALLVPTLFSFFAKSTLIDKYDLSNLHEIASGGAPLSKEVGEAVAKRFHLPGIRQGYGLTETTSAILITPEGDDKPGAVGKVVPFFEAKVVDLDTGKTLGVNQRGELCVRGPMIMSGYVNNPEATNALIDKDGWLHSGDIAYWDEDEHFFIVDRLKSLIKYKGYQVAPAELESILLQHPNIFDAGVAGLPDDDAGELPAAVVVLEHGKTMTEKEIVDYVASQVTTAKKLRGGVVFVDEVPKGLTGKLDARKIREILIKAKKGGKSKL
S16 viab conf: Cell viability qHTS assay in S16 Pmp22-F2sN cells - Confirmatory screen | shares compounds with PMP22 txn prim | S16 Schwann cells viability, CellTiter-Glo ATP luminescence, 24 h | Potency, µM (highest dose often 57.5 µM), for the others: at the top dose activity change, negative = viability loss, most hits filed as cytotoxic | actives 7% (n = 690) | AID 1508641, 2021; also: potency is read from the fitted curve at half-maximal effect; % is scaled to controls: 0 for no effect and ±100 for the full control effect
PMP22 txn conf: Cell-based coincidence reporter assay to measure PMP22 gene transcription in S16 Pmp22-F2sN cells - Confirmatory screen; shares compounds with PMP22 txn prim; AID 1508646, 2021; S16 Schwann cells Pmp22-F2sN, dual luciferase, 24 h; actives 22% (n = 690); Potency, µM (series often up to 57.5 µM), without a hit: at the highest dose activity change, negative = inhibition, actives largely listed as inhibitors; active = clear falling dose curves in both reporters; inconclusive = both reporters move, but less clearly or upward; inactive = either reporter flat; the % is the FLuc reporter signal; also: potency is read from the fitted curve at half-maximal effect
PMP22 HiBiT cnf: Cell-based HiBiT reporter assay to measure PMP22 protein expression in S16 Pmp22-HiBiT cells - Confirmatory screen; 95 tested, under 10 active; Potency, µM (highest dose often 27.9 µM), without a hit: at the highest dose activity change, negative = inhibition, most hits filed as inhibitors; AID 1508647, 2021; S16 Schwann cells Pmp22-HiBiT, luminescence, 48 h; shares compounds with PMP22 txn prim
Target sequence (P25094 whole entry, looked up): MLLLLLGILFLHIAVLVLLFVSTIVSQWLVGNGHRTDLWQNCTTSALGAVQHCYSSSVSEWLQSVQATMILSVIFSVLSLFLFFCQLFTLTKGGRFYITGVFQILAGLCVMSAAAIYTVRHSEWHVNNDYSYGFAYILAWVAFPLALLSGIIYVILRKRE
Numbers without * were called inactive; i = inactive; ? = inconclusive; · = no result shown. In the library only some 3.1% were active in any assay of this set; here they are far more common. Unless noted, calls follow the shape of the dose curve; as a rule, active = well fitted curve in the direction sought with a large enough effect; inconclusive = small, poorly fitted or top-dose-only effect, or another doubt; inactive = no such curve, though single readings can be large; an effect the other way counts as inactive or inconclusive.

SMILES | S16 F2sN tox | pS6 MEF inh | p53null 39C kill | p53null 32C tox | PMP22 txn prim | OvCa metastasis | NLuc sat counter | NLuc Km ctr | FLuc ctr PMP22 | S16 viab conf | PMP22 txn conf | others
COc1ccc(-c2c(C)nn3c(C(F)(F)F)cc(-c4ccccc4)nc23)cc1OC | 11% | 4% | 5% | -3% | -21% | i | · | · | · | · | ·
CCC1=Nc2cc(C(=O)NCCN(CC)CC)ccc2Sc2ccccc21 | -12% | ? | 4% | 21% | 17µM* | 2% | -19% | 0% | -6% | -28% | ?
Cc1ccc(C)c(Nc2nn3c(=O)c4ccc(C(=O)NCc5cccs5)cc4nc3s2)c1 | ? | ? | -10% | ? | 13µM* | -9% | -13% | ? | -1% | ? | ?
Cc1cc(NC(=O)C2CCCN(S(=O)(=O)c3cccc4nonc34)C2)ccc1Br (centres undefined) | ? | 4% | -21% | 5% | 18µM* | i | -1% | 3% | 3% | -12% | 17µM* | PMP22 HiBiT cnf=30%
CCS(=O)(=O)c1ncc(Cl)c(C(=O)NCc2ccccc2)n1 | ? | 2.6µM* | -15% | ? | 8.4µM* | 10µM* | -7% | -20% | 3% | 15µM* | 6.9µM*
O=C(Nc1cccc(Nc2ncc(Br)c(NCCc3cnc[nH]3)n2)c1)N1CCCC1 | · | · | · | · | · | 14% | · | · | · | · | ·
Cc1ccccc1C(=O)Nc1ccc(C(=O)N2CCCC(O)c3cc(Cl)ccc32)c(C)c1 (centres undefined) | · | · | · | · | · | 5% | · | · | · | · | ·
CSc1nc2sc3c(c2c(=O)n1-c1ccc(C)cc1)CCCC3 | 20% | -1% | -14% | -7% | 14µM* | 12% | 4.8µM* | ? | 4% | 6% | ?
Cc1cc(Br)cc2c1N(Cc1ccccc1OC(C)C)C(=O)C2=O | ? | ? | ? | ? | 9.5µM* | ? | ? | ? | -21% | ? | 15µM*
COc1ccc(OC)c(NC(=O)Cn2c(=O)c3cccn3c3ccccc32)c1 | -2% | 9% | 108% | 25% | ? | 14% | ? | ? | 1% | -8% | -32%
COCCOC(=O)C1=C(C)NC2=C(C(=O)CC(c3ccccc3OC)C2)C1c1cccc(O)c1 (centres undefined) | · | · | · | · | · | 8% | · | · | · | · | ·
CC(C)N1[N]C(=C2C=c3cc(O)ccc3=N2)c2c(N)ncnc21 | · | · | · | · | · | 20% | · | · | · | · | ·
COc1cc(C2c3c(oc4ccccc4c3=O)C(=O)N2Cc2ccccc2Cl)ccc1O (centres undefined) | 3% | 3% | ? | -23% | 11µM* | 10% | -9% | -4% | 4% | -8% | ?
CCN(CC)c1cc(C)c2cc(NC(=O)/C=C/c3ccccc3Cl)ccc2n1 | ? | ? | ? | -3% | 12µM* | ? | ? | -17% | -24% | ? | ?
CCCN1CCN(CCCNC(=O)Cn2c(-c3cccs3)cc3ccccc32)CC1 | 6% | 1% | 3% | -6% | ? | 5% | · | · | · | · | · | PMP22 HiBiT cnf=?
CN1CCN(c2cc(C(=O)Nc3ccc4c(c3)-c3c(c(C(N)=O)nn3-c3ccc(F)cc3)CC4)c(Cl)cn2)CC1 | · | · | · | · | · | -25% | · | · | · | · | ·
O=C(NC1CCN(Cc2ccccc2)CC1)c1ccc(Cn2c(=O)c3ccccc3n(Cc3ccc(Cl)cc3)c2=O)cc1 | 5% | -3% | -10% | 9% | 12µM* | -9% | -7% | 0% | 8% | 12µM* | 11µM*
O=[N+]([O-])c1ccc(Nc2ccccc2-c2ccccc2)c2nonc12 | · | · | · | · | · | -6% | · | · | · | · | ·
CS(=O)(=O)c1ncc(Cl)c(C(=O)Nc2c(C(=O)Nc3ccccc3)oc3ccccc23)n1 | ? | 4% | -4% | -3% | ? | -6% | · | · | · | · | ·
C[C@@H](Cc1cc2c(c(C(N)=O)c1)N(CCCO)CC2)NCCOc1ccccc1OCC(F)(F)F | · | · | · | · | · | -2% | · | · | · | · | ·
